# Source: PubChem BioAssay (several laboratories)
# Rows were chosen to be rich in hits. Some 6.2% of all compounds tested hit in one or more screens of this group.
# GRIN3A LBD mod: modulates the human NR3A ligand-binding domain; 2.5% of 340,000 active; Tm shift relative to glycine control, % at 25 µM; NR3A LBD differential scanning fluorimetry, Tm shift; 0% = protein alone, 100% = glycine-bound protein;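 active = melting temperature shift of at least 10% of the positive control shift, at one fixed dose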
# AHR activator: human AHR activation; P35869; AHR-responsive luciferase reporter cells, luminescence; activation, % at 5 µM; 2.5% of 320,000 active; in the data active = activation above about 47%;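 also: 0% = vehicle wells and 100% = reference agonist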
# Target sequence (P35869 whole entry, looked up): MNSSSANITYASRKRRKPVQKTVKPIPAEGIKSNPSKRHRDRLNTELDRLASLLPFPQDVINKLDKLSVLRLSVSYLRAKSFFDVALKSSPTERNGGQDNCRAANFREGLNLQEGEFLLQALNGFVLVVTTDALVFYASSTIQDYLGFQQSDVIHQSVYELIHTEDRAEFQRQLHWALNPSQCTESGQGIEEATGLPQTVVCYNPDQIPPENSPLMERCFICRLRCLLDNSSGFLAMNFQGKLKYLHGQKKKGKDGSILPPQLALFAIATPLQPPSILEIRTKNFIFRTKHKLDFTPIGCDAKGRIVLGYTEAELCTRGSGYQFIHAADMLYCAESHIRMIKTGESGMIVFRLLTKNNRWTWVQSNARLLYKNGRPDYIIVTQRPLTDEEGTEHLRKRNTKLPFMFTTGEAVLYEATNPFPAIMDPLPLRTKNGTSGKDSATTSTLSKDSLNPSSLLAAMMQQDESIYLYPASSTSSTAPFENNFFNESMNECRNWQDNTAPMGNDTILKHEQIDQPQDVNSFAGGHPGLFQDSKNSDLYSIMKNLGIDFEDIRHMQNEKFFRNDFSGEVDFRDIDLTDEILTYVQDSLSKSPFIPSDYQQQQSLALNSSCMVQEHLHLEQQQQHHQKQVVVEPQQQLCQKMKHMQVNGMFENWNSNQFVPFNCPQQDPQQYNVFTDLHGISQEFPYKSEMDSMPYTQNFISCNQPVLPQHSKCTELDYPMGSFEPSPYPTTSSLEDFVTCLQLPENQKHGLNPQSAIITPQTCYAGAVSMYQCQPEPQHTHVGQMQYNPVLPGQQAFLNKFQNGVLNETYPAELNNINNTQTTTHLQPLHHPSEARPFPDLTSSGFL
# H9c2 protect: myocardial damage modulation in H9c2 cells. H9c2 cardiomyocytes, H2O2 injury protection, ATPLite, 2 h. protection from H2O2 cell death, % at 20 µM. 0.63% of 360,000 active;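 active = compounds giving at least 50% protection of heart cells from peroxide-induced death in the single-dose screen, raw or plate-pattern-corrected value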;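 also: 0% = DMSO wells with peroxide and 100% = DMSO wells without peroxide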
# NTR1 ag: activates human neurotensin receptor 1; P30989; activation, % at 20 µM; NTR1-U2OS beta-arrestin-GFP spot imaging, agonist mode; 0.17% of 330,000 active; AID 493036;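 active = activation at or above 40% of the spot to cytoplasm intensity ratio, with at least 20 cells analyzed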;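 also: 0% = DMSO without peptide and 100% = 100 nM NTR1 peptide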
# Mot1-301 SUMO: SUMOylation pathway inhibition by Mot1-301 growth rescue | S. cerevisiae Mot1-301 growth rescue, ATP luminescence, 38.5C; percent above DMSO median, 100 means doubled | growth rescue, % at 18.8 µM | 1% of 320,000 active | AID 2716;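 active = every valid replicate shows activation above 250% relative to neutral control wells; inactive = the rest, any valid replicate at or below 250%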;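 also: OY570 slx delta 5 strain wells were the positive control but not used for scaling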
# AI-2 QS modul: modulates the Vibrio harveyi AI-2 quorum sensing system | 0.4% of 300,000 active | Vibrio harveyi JMH597 AI-2 luminescence/OD600 ratio, 9 h; hits give low values; strain lacks LuxN and CqsS sensors; 0 = neutral-control median | activity change, % at 7.5 µM | AID 2094; in the data active = activity change below about -75%, passing the limit was not always enough;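 also: luminescence divided by OD600 gain over 9 h not by final OD600 alone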
# The depositor's hits bear a star; x = no result given.
SMILES,GRIN3A LBD mod,AHR activator,H9c2 protect,NTR1 ag,Mot1-301 SUMO,AI-2 QS modul
COc1ccc(NC(=O)/C=C/c2c(Cl)nc3ccccn23)cc1,17*,-3,38,0,3,3
COc1ccc(-c2csc(C(NC(C)=O)c3cccc(F)c3)n2)cc1 (stereo not given),x,x,0,x,x,x
Clc1cccc(N/N=C/c2ccc(N3CCOCC3)cc2)c1,2,15,-17,6,326*,37
COc1ccccc1OCC(=O)/C=C1/N(C)c2ccccc2C1(C)C,0,16,-13,4,12,9
COc1cccc2cc(-c3nc(-c4cccs4)cs3)c(=O)oc12,-6,48*,87*,0,1,-12
CC(C)(C)C(=O)Nc1ccccc1N1CCN(C(=O)c2ccc(Cl)cc2)CC1,-1,0,-20,14,-5,9
Cc1ccc2nc3c(c(N)c2c1)CCN3C,-2,31,3,0,-1,-5
COc1ccc(C(=O)c2oc3ccc(OC)cc3c2NC(C)=O)cc1,-1,19,4,4,-4,16
Cc1nc2ccccc2c(N)c1C(=O)/C=C/c1ccccc1,-1,10,-19,10,172,11
Cn1c(/C(C#N)=C(\O)c2ccc(Cl)s2)nc2ccccc21,1,65*,1,0,-7,13
CCc1ccc(-c2cc(C(=O)N3N=C(C(F)F)CC3(O)C(F)F)c3ccccc3n2)cc1 (stereo not given),22*,16,-21,32,24,38
CCCOc1ccccc1NC(=O)CC1Nc2ccccc2NC1=O (stereo not given),-1,49*,-7,4,9,26
CC1CCN(c2cc(N3CCOCC3)c([N+](=O)[O-])cc2F)CC1,3,3,-17,1,-4,1
COc1cc(NC(=O)COc2ccc3c(C)cc(=O)oc3c2C)cc(OC)c1OC,14*,1,10,2,-1,13
Cc1cc(C)n(-c2ccc(C(=O)Nc3nc4ccccc4s3)cc2)n1,15*,-8,-17,1,1,-16
CCC1(c2ccc(F)cc2)NC(=O)N(CC(=O)NCc2ccc(C)cc2)C1=O (stereo not given),-2,3,-2,0,9,-78*
COc1ccccc1-c1nc(=S)c(C(C)=O)c(C)[nH]1,2,54*,2,0,-13,20
O=C(Nc1ccc2c(c1)OCCO2)c1cncc(Br)c1,2,18,-9,-1,-14,40
COc1ccc(OC)c(/C=N/NC(=O)c2cc3c(OC)cc(OC)cc3[nH]2)c1,3,56*,51*,7,-4,16
O=C(N/N=C/c1ccncc1)c1cc2ccccc2cc1O,13*,x,0,2,9,18
O=C(NC(=O)c1cc([N+](=O)[O-])ccc1Cl)C1=C(N2CCCC2)COC1=O,0,1,1,0,-6,x
CC12CCC(=O)C=C1CCC1C2C(O)CC2(C)C1CCC2(O)C(=O)CO (stereo not given),0,8,14,2,0,14
CC(=O)c1c(OC(=O)c2ccccc2Br)ccc2c(C)cc(=O)oc12,13*,5,27,3,-6,10
COc1cc2ccccc2cc1C(=O)NC(=S)Nc1ccc(C(=O)O)cc1,2,52*,1,1,144,7
COc1ccc(C(=O)NCc2ccc(-c3nc4ccccc4s3)cc2)cc1,0,-2,-8,2,-3,25
SMILES,GRIN3A LBD mod,AHR activator,H9c2 protect,NTR1 ag,Mot1-301 SUMO,AI-2 QS modul
O=C(Nc1cccc(C(F)(F)F)c1)c1cc2c(s1)-c1ccccc1OC2,37*,36,-4,17,474,11
O=C(NCCc1c[nH]c2ccccc12)c1ccc2[nH]c(=O)c(=O)[nH]c2c1,-3,29,3,0,1,22
Fc1ccc(NC(=S)N/N=C/c2ccc(F)c(F)c2)cc1,1,15,0,3,8,-60
Cc1ccc(CNC(=O)CNC(=O)c2ccc(C(C)(C)C)cc2)n1C,-2,2,-1,3,-5,x
Cc1cccc(OC(=O)NCCOC(=O)N(O)c2ccc(Cl)cc2)c1,-6,53*,-20,5,15,1
CC(=O)c1c(N2CCN(c3cccc(Cl)c3)CC2)nc(=S)n(-c2ccccc2)c1C,-4,-1,-1,3,2,-8
Oc1ccc(Cl)cc1-c1cc(-c2ccco2)[nH]n1,11*,47*,-26,11,16,26
O=Cc1ccc2c(c1)OCCOCCOCCOCCO2,x,x,-2,x,x,x
Cc1cc(C)n2nc(SCC(=O)N3CCc4ccccc43)nc2n1,-3,38,4,-1,13,19
O=C(Cc1cccc2ccccc12)NCC1CCCO1 (stereo not given),13*,0,8,4,8,14
Cc1cc(=O)n2nc(N3CCCC(C(=O)NC4CCC(C)CC4)C3)sc2n1 (stereo not given),-1,0,-6,-1,2,21
COc1ccc(C#Cc2cnc3c(c2)C(=O)N([C@@H](C)CO)C[C@@H](C)[C@@H](CN(C)CC2CCOCC2)O3)cc1,x,x,17,x,x,x
O=C(Nc1ccc(F)cc1)N(Cc1cccs1)Cc1cc2cc3c(cc2[nH]c1=O)OCO3,-12,54*,20,14,11,21
C/C(=N\NC(=O)C1CC1)c1ccccc1O,-2,0,1,2,640*,x
CCC(=O)N(Cc1ccco1)c1nc(C(=O)Nc2ccc(Cl)cc2)c(C)s1,-2,74*,-9,2,23,0
O=C(Nc1ccc2c(c1)CCO2)Nc1nnc([C@H]2C[C@H](O)[C@@H](CO)O2)s1,x,x,2,x,x,x
CCOc1ccc(C(=O)NCC(=O)OCc2c(F)cccc2Cl)cc1,6,3,-17,-1,14,14
Cc1cccc2cc(/C=N/NC(=O)c3ccccc3O)c(Cl)nc12,29*,8,-19,17,-7,15
CC(C)N1CCN(C(=O)c2ccc(OC3CCN(CCc4ccccc4)CC3)cc2)CC1,0,-1,15,-1,-17,-3
COc1cccc(Cn2nc(C(=O)O)c3ccccc3c2=O)c1,1,3,64*,-1,-18,38
COc1ccc(/C=C/C(=O)Nc2cc(=O)n(C)c(=O)n2C)cc1,0,47*,15,5,9,7
N#Cc1ccc(COC(=O)CCc2c[nH]c3ccccc23)cc1,-12,0,-10,1,237,15
Cc1cccc(N2CCN(C(=O)CCc3nc4ccccc4c(=O)[nH]3)CC2)c1C,0,0,50*,0,-2,x
O=C(CCNC(=O)c1ccccc1)NCc1ccccc1F,-18,2,-14,3,4,x
